Rows were chosen to be rich in hits. Some 28% of all compounds tested hit in one or more screens of this group.
PLK1 kinase inh: human PLK1 kinase inhibitors, primary screen, biochemical, TR-FRET; inhibition, % at 10 µM; Serine/threonine-protein kinase PLK1 (Homo sapiens), P53350; AID 619, 2007; 97,000 tested, 0.53% active; recombinant PLK1 kinase, TR-FRET peptide phosphorylation;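 active = inhibition of 50% or more in the single-concentration screen; inactive = inhibition below 50%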
CYP2C19 activ: human CYP2C19 activators, primary screen, biochemical, luminescence | AID 1025, 2008 | recombinant CYP2C19, luciferin-H EGE luminescence; hits give high values; 0 = fully inhibited enzyme, 1 = untreated enzyme | Cytochrome P450 2C19 (Homo sapiens), P33261 | 96,000 tested, under 10 active | activation factor at 5 µM;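 active = activation factor of at least 2 at 5 µM in the primary screen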
Target sequence (P33261 whole entry, looked up): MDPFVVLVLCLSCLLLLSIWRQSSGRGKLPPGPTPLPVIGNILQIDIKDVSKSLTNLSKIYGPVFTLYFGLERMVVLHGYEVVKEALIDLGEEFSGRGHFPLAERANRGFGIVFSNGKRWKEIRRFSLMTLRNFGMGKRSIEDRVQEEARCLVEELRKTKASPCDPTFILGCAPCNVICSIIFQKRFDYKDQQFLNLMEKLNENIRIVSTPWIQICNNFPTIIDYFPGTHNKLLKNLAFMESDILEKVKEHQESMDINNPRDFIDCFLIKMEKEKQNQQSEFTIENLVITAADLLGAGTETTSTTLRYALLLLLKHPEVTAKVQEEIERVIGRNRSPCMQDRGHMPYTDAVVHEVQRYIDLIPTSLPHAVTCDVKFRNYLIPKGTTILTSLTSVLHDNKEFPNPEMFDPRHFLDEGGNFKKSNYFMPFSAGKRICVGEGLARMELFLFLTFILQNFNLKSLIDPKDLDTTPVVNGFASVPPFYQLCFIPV
CYP2C19 inhib: blockers of cytochrome P450 2C19 activity – biochemical, luminescence, ADME assay, primary screen; AID 778, 2007; P33261; CYP2C19 Supersomes, luciferin-H EGE luminescence, 30 min; inhibition, % at 5 µM; 96,000 tested, 21% active;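 active = CYP2C19 inhibition above a set limit at 5 µM in the primary screen, cut at about 50% in these data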
Plk1 PBD FP: Plk1 polo box domain binding inhibitors, primary screen, biochemical, fluorescence polarization; Plk1 PBD phosphopeptide binding; 97,000 tested, 0.13% active; inhibition, %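 (tested at about 20 µM)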; Serine/threonine-protein kinase PLK1 (Homo sapiens), P53350; in the data active = inhibition above about 34%, passing the limit was not always enough
CYP2C9 inh: blockers of cytochrome P450 2C9 activity – biochemical, luminescence, ADME assay, primary screen; 96,000 tested, 20% active; P11712; inhibition, % at 5 µM; CYP2C9 Supersomes, luciferin-H conversion; AID 777, 2007;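 active = blocking of liver enzyme CYP2C9 beyond about 50% at 5 µM, limit read from the data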
CYP2C9 act: human CYP2C9 activators, primary screen, biochemical, luminescence; recombinant CYP2C9, luciferin-H conversion; hits give high values; factor 1 = untreated enzyme, 0 = blocked; Cytochrome P450 2C9 (Homo sapiens), P11712; 96,000 tested, 1.4% active; activation factor at 5 µM;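 active = activation factor of 2 or more for CYP2C9 at a 5 µM dose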
Of the large screens only hits and unclear results are named; the others gave an inactive call.

CCSc1nnc(-c2ccncc2)o1	none (no result: CYP2C19 activ, CYP2C19 inhib, CYP2C9 inh, CYP2C9 act)
CCN(CC)CCCN1C(=O)C(=O)/C(=C(/O)c2cnn(-c3ccccc3)c2C)C1c1ccncc1 (configuration not stated)	none (no result: CYP2C19 activ, CYP2C19 inhib, CYP2C9 inh, CYP2C9 act)
O=C(CCCCCn1c(=S)[nH]c2cc3c(cc2c1=O)OCO3)N1CCN(C(=O)c2ccco2)CC1	CYP2C9 inh 64
C=CCNc1oc(-c2cccs2)nc1C#N	CYP2C19 inhib 72
Cc1ccc(S(=O)(=O)Nc2cccnc2)cc1	none
CCOc1ccccc1OCC(=O)Nc1ccc(S(=O)(=O)Nc2ncccn2)cc1	none (no result: CYP2C19 activ, CYP2C19 inhib, CYP2C9 inh, CYP2C9 act)
COc1ccc(S(=O)(=O)n2nc(OC(=O)C3CCCCC3)cc2N)cc1	none
Cc1ccc2oc(=O)c3cnn(CC(=O)NCCCOC(C)C)c3c2c1	none
COc1cc(C(N)=O)cc(Br)c1OC	none
Cn1c(=O)cc(SCC(=O)Nc2ccccn2)c2ccccc21	CYP2C9 act 2.5
CCCCCCOC(=O)/C=C/c1c(C)[nH]c(=O)[nH]c1=O	none
COC(=O)c1[nH]c2ccccc2c1NC(=O)CN1CCN(Cc2ccc3c(c2)OCO3)CC1	CYP2C19 inhib 51
C=CCNc1nc2c(c(=O)[nH]c(=O)n2C)n1CCCCC	none
COCc1[nH]nc2c1C1(C(=O)Nc3ccc(F)cc31)C(C#N)=C(N)O2 (configuration not stated)	none
CCOc1ccc(-c2cc(C(=O)Nc3ccc4c(c3)OCCO4)c3ccccc3n2)cc1	CYP2C9 inh 78
CCOc1ccc(NS(=O)(=O)c2ccc(N)cc2)cc1	CYP2C19 inhib 53.7, CYP2C9 inh 69.8
O=C(Cc1ccccc1)NCC(=O)OCC(=O)c1ccc(OC(=O)c2ccccc2)cc1	none
COc1ccc(N(CC(O)Cn2nnc3ccccc32)S(=O)(=O)c2ccc(C)cc2)cc1 (configuration not stated)	CYP2C19 inhib 86, CYP2C9 inh 69
Cc1ccc(-c2cn3cccnc3n2)cc1NC(=O)c1c(-c2ccccc2Cl)noc1C	CYP2C19 inhib 54
COc1ccc(-c2cc(C(F)(F)F)nc(S(C)(=O)=O)n2)cc1	none
CCOc1ccc2nc3c(cc2c1)CN(CCOC)C(=NCCOC)S3	none
Cc1nn(C(C)(C)C)c(OC(=O)c2ccc(Br)o2)c1Sc1ccccc1	CYP2C19 inhib 74
Cc1ccc(NS(=O)(=O)c2cc(C(=O)O)ccc2Cl)cc1	none
COc1ccc(NCc2nnc(SCC#N)n2-c2ccccc2OC)cc1	none
O=C(OC(C(=O)NCc1ccc2c(c1)OCO2)c1ccc(Cl)cc1)c1ccco1 (configuration not stated)	CYP2C19 inhib 85, CYP2C9 inh 98 (no result: PLK1 kinase inh, Plk1 PBD FP)
O=C(CN(c1ccccc1)S(=O)(=O)c1ccccc1)N1CCN(Cc2ccc3c(c2)OCO3)CC1	CYP2C19 inhib 69, CYP2C9 inh 89
COc1ccc(C2CC(=O)Nc3ccccc3S2(=O)=O)cc1OC (configuration not stated)	none (no result: PLK1 kinase inh, Plk1 PBD FP)
Cc1ccc(CCNC(=O)C2CCCN(S(=O)(=O)c3cccc4nsnc34)C2)cc1 (configuration not stated)	none
COC(=O)C1(C(O)C(=O)c2ccc(C)cc2C)CCCCC1 (configuration not stated)	CYP2C19 inhib 64.0
CCOC(=O)N1CCC2(CC1)C(C#N)=C(N)Oc1n[nH]c(CSc3ccc(C)cc3)c12	CYP2C9 inh 70.1
N#Cc1nc(COc2cccc(Cl)c2)oc1NCc1ccco1	CYP2C19 inhib 50, CYP2C9 inh 85
CC1Cc2ccccc2N1C(=O)CCn1c(=O)oc2ccccc21 (configuration not stated)	CYP2C19 inhib 94.0, CYP2C9 inh 77.3
CC(NC(=O)c1cccc(F)c1)C(c1cccs1)N1CCN(C)CC1 (configuration not stated)	none
COC(=O)c1cccc(NC(=O)C2COc3ccccc3O2)c1C (configuration not stated)	CYP2C19 inhib 64 (no result: PLK1 kinase inh, Plk1 PBD FP)
O=C(COc1ccccc1)c1cn(CC(=O)N2CCOCC2)c2ccccc12	CYP2C9 inh 70.7

Compound activity (PubChem BioAssay)
